Source: PubChem BioAssay
TRHR enhancer = allosterically enhances the human TRH receptor | P34981 | TRHR cells, fluo-8 calcium fluorescence, EC20 TRH enhancement | enhancement, % at 2 µM | 0.66% of 360,000 active | AID 493056; in the data active = enhancement above about 30%; note: 0% is about no effect
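TRHR-expressing cells loaded with fluo-8 calcium dye were read kinetically (ex 480/em 530) during compound addition, then stimulated with an EC20 of TRH (10 nM final). Enhancement of the Gq-mediated intracellular calcium response was scored.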
TRHR ag = activates the human TRH receptor; P34981; AID 493084; 0.18% of 360,000 active; activation, % at 2 µM; TRHR cells, calcium flux fluo-8, FDSS agonist mode; note: 0% is about no effect
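Steps: seed TRHR cells overnight; add fluo-8 no-wash Ca dye, RT 30 min–1.5 h; record 10 s baseline; pin-transfer compounds; monitor fluorescence 1 cycle/s for the agonist window. Calcium increases flag candidate agonists.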
D1 potentiator = human D1 dopamine receptor positive modulation; HEK293 TREx D1 cells, calcium flux, dopamine EC20 potentiation; potentiation, % at 10 µM; 0.036% of 360,000 active; AID 504651; in the data active = potentiation above about 30%; note: 0% is about no effect
Target sequence (P21728 whole entry, looked up): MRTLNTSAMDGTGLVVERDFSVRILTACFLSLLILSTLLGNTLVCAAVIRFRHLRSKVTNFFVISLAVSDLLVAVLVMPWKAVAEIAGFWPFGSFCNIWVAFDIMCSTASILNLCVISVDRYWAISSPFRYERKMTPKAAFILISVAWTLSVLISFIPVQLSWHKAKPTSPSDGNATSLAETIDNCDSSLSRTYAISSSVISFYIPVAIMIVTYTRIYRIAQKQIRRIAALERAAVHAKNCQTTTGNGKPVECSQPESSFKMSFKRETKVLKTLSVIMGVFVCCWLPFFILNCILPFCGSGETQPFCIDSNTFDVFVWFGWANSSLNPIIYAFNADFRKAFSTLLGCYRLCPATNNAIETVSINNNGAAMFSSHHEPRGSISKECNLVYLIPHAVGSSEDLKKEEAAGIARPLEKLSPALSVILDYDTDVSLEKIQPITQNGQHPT
D1 ag = human D1 receptor agonism. P21728. activation, % at 2 µM. HEK293 T-REx D1 cells, calcium flux, agonist mode. AID 504660. 1% of 360,000 active; note: 0% is about no effect
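Inducible HEK293 T-REx D1 cells, force-coupled to calcium signalling, were plated at 4000 cells/well with tetracycline and held overnight at 30 C. After no-wash calcium dye loading, compound-evoked calcium rise over 180 s flagged agonists.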
D1 antagonist = human D1 dopamine receptor antagonism; P21728; HEK293 TREx D1 cells, calcium flux, dopamine EC80; active compounds read low; activity change, negative = inhibition, % at 10 µM; 3.2% of 360,000 active; in the data active = activity change below about -30%; note: % is set by controls: 0 for no effect and ±100 for the full control effect
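Kinetic fluorescence of a calcium dye serves as the read-out. D1-expressing Hek293 Trex cells, induced overnight at 30 C, are exposed to compound for 180 s before an EC80 dopamine addition, then read 180 s further.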
* hit, by the source's call; ! = not confirmed by another sample. Most compounds without a hit are left out; they make up all but 4.7% or so of the library. Cut-off read from the data, not from the text of the source, unless noted: active = activation above about 30%; inactive = the rest.

SMILES | TRHR enhancer | TRHR ag | D1 potentiator | D1 ag | D1 antagonist
Cc1ccc(-c2cc(-c3ccc(F)cc3)nc(N)c2C#N)o1 | 1.1 | 0.9 | -7.6 | 2.3 | -59.5*
CCCN1C(=O)/C(=C/c2c(N3CCNC(=O)C3CC(=O)OCC)nc3c(C)cccn3c2=O)SC1=S (stereo not given) | 6.0 | 67.6* | -1.4 | 216.1* | -18.7
N#CCCN(Cc1cccnc1)S(=O)(=O)c1ccc(S(=O)(=O)NC2CCCCC2)cc1 | -7.3 | 0.0 | 3.1 | 0.7 | 4.4
COc1ccc(-c2sc(Nc3ccccc3)n[n+]2-c2ccc(F)cc2)cc1Br | -2.0 | -0.2 | 4.4 | -0.7 | -4.1
Cc1ccc(S(=O)(=O)c2nc(S(=O)(=O)c3ccccc3)sc2NCCCOC(C)C)cc1 | 1.3 | 2.2 | -0.7 | 4.1 | 4.1
COc1ccc(NC(=O)CCC(=O)c2ccc(C(C)C)cc2)cc1 | 4.1 | 0.6 | -4.9 | 2.2 | -13.5
Cc1ccc(NC(=O)CN2C(=O)COc3ccc(S(=O)(=O)N4CCCCCC4)cc32)cc1C | -3.5 | 0.5 | 1.4 | 2.2 | 8.0
Cc1ccc(NC(=O)CSc2nc(-c3ccco3)nc3cc(=O)[nH]n23)cc1C | 16.4 | -0.8 | -2.1 | 4.1 | 7.0
Cc1cccc(CNC(=O)CS(=O)(=O)c2cccc3nsnc23)c1 | -4.7 | -0.2 | -4.0 | -0.1 | -3.2
CCCN(CCC)S(=O)(=O)c1ccc(NC(=O)c2cc(C(=O)OC)cc([N+](=O)[O-])c2)cc1 | 10.7 | -0.1 | 0.9 | 0.7 | -37.9*
O=c1cc(N2CCN(c3ccc(F)cc3)CC2)[nH]c(=O)n1-c1ccc(Br)cc1 | -1.3 | -0.3 | -0.9 | 0.7 | -40.3*
O=CN1CCN(C(=S)NC(=O)c2ccc(Cl)cc2)CC1 | 38.5* | -0.1 | 1.6 | -0.1 | 1.4
COc1ccc(CC2(CO)CCN(Cc3cnn(-c4ccc(F)cc4)c3)CC2)cc1 | 1.2 | 3.1 | -4.5 | 47.0* | -29.2
Cc1sc2ncnc(N3CCC(C(=O)NNC(=O)COc4ccccc4Cl)CC3)c2c1C | 11.9 | -0.1 | -14.2 | 12.0 | 4.9
CCOc1ccc(C(=O)N(Cc2cc(OC)c(OC)c(OC)c2)c2ccccn2)cc1 | -0.5 | 0.3 | 1.1 | 2.8 | -11.7
CC1(C)CCCC(C)(C)N1CC(O)COCCOc1ccc(Br)cc1 (stereo not given) | -5.1 | -0.1 | -1.9 | 39.4* | -6.0
COc1ccc(NC(=O)CSc2n[nH]c(-c3ccccn3)n2)cc1 | 11.3 | 0.0 | -2.8 | 0.4 | -65.3*
CN(CCOc1ccc(Cl)cc1)C(=O)c1ccc(S(=O)(=O)N2CCOCC2)cc1 | 0.1 | -0.3 | -1.2 | 22.1 | -39.0*
CC(C)NS(=O)(=O)c1ccc(N2C(=O)c3ccccc3C2=O)cc1 | -7.0 | 1.1 | -1.4 | 12.0 | -32.9*
CSc1ncccc1C(=O)Nc1ccc(S(=O)(=O)NC2=NCCCCC2)cc1 | -10.4 | 0.1 | -4.4 | 2.5 | -53.9*
O=C(NCc1ccncc1)c1nc(-c2cccs2)no1 | -1.6 | -0.1 | 2.1 | 7.8 | -11.7
CN(C)c1ccc(/C=N/NC(=O)c2ccc3c(c2)OCO3)cc1 | 2.1 | -0.2 | -3.2 | 1.8 | -30.1*
COc1cnc(-c2ccccc2)nc1OC | 2.9 | -0.9 | 11.7 | 1.2 | 0.4
COC(=O)CN1C(=O)CSc2ccc(S(=O)(=O)Nc3cccc(Br)c3)cc21 | 2.2 | 0.3 | -1.9 | -0.6 | 3.6
COc1ccc(N2CCN(C(=O)CN3C(=O)CSc4c3c(C)nn4-c3ccccc3)CC2)cc1 | 1.5 | -0.3 | -8.0 | 7.1 | -23.9
SMILES | TRHR enhancer | TRHR ag | D1 potentiator | D1 ag | D1 antagonist
CCc1nn2c(=O)cc(COC(=O)c3ccccc3)nc2s1 | 5.2 | 0.4 | 2.1 | 2.1 | 7.9
CCN(CC)c1ccc2cc(-c3nc4ccccc4n3C)c(=O)oc2c1 | 30.7* | 144.0* | -2.5 | 278.2* | -14.9
CCOC(=O)c1ccc(NC(=O)CCc2nc(-c3ccc(C)cc3)no2)cc1 | 14.9 | -2.4 | -8.6 | 45.2* | 0.8
Cc1cccc(CS(=O)(=O)c2ncc(Cl)c(C(=O)Nc3c(C)cccc3C)n2)c1 | -16.7 | 0.7 | -5.5 | 2.3 | -31.6*
CCOc1ccc(/C(C)=N/NC(=O)c2nnn(-c3nonc3N)c2-c2cccs2)cc1 | 12.5 | 3.2 | 40.8* | 114.6* | 107.2
C#CC(CC)(CC)NC(=S)Nc1ccc(S(N)(=O)=O)cc1 | 3.5 | 0.1 | -0.6 | 2.2 | -42.7*
O=C(CSc1nccn1Cc1ccc(F)cc1)NCc1ccco1 | 18.6 | -0.4 | -4.7 | 0.6 | -6.6
COc1ccc(C)cc1NC(=O)C1CCN(S(=O)(=O)c2c(C)noc2/C=C/c2ccco2)CC1 | -3.3 | 0.0 | 5.3 | 0.3 | 3.2
COc1cc(NC(=O)c2ccc3c(c2)OCO3)c2ncccc2c1 | -4.2 | 0.6 | 3.1 | 1.7 | -30.7*
c1ccc(CCNc2ncnc3c2cnn3-c2ccccc2)cc1 | -0.8 | 0.2 | -8.6 | -1.8 | 21.4
Cc1ccc(-n2nc3c(=O)n(C(C)C(=O)NCc4ccc(OC(C)C)cc4)nc(C)c3c2C)cc1 (stereo not given) | -11.6 | -0.7 | 0.5 | 1.1 | -6.4
CC(CC(=O)N1CCN(c2ccccc2F)CC1)c1ccccc1 (stereo not given) | -2.6 | -0.1 | 2.1 | 4.1 | -32.1*
Cc1cccc(NC(=O)c2sc3nc(-c4ccccc4)cn3c2C)n1 | -3.3 | 5.1 | -2.5 | 10.9 | -14.8
CC(C)(C)c1ccc(-c2n[nH]c(=S)n2Cc2ccccc2)cc1 | 0.0 | -1.5 | -0.7 | 91.5* | 1.4
O=C(COC(=O)C12CC3CC(CC(O)(C3)C1)C2)Nc1ccc(Cl)cc1F | -2.9 | -0.6 | 2.2 | 0.1 | -3.7
C/C(=N\NC(=O)c1ccc(Cl)c(Cl)c1)c1ccccn1 | -1.6 | 0.1 | -1.8 | 4.3 | -38.0*
CCCC(=O)N1CCc2cc(OC)c(OC)cc2C1COc1ccc2c(C)cc(=O)oc2c1 (stereo not given) | 4.8 | -0.4 | 1.8 | -0.2 | -0.6
Cc1noc(C)c1S(=O)(=O)N1CCCC(C(=O)Nc2ccc(C(C)C)cc2)C1 (stereo not given) | 11.1 | -0.9 | 4.5 | 3.4 | -3.6
CC1(C)Cc2nc3sc4c(N(CCO)CCO)nnnc4c3cc2CO1 | 30.3* | 0.2 | -8.9 | 8.1 | -3.8
CCOc1ccc(NC(=S)N(CCCN2CCCC2)Cc2cccn2Cc2ccc(Cl)cc2)cc1 | -7.7 | 0.5 | -14.5 | 3.9 | -47.8*
CCN(CC)c1ccc2cc(-c3nc4ccccc4[nH]3)c(=O)oc2c1 | -23.1 | 206.8* | -10.3 | 546.7* | -77.1*
COc1ccc(/C=C/C(=O)Nc2ccc(C)cc2)cc1 | -5.5 | -0.7 | -2.5 | 1.0 | -64.5*
CC(NC(=O)COC(=O)c1ccco1)c1ccccc1 (stereo not given) | 11.0 | -0.1 | -0.8 | 2.9 | -11.6
Cc1ccccc1SCCNC(=O)c1ccccc1Br | 32.8* | -1.4 | -0.8 | 0.0 | 10.4
